# The whole screen tested about 97,000 compounds, of which about 140 (0.14%) were called active.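 Rule for the calls: active = inhibition above the screen-wide mean inhibition plus 3 SD (cut at about 15% in these data); inactive = the rest.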 The sample as a whole holds a higher share of actives than the screen did.
# Target: Ephrin type-B receptor 4 (Homo sapiens) (UniProt P54760)
# Test: EphB4-ephrin-B2 interaction antagonists, primary screen, biochemical, TNYL-RAW peptide probe, fluorescence polarization (AID 720);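 note: 0% = DMSO wells and 100% = excess unlabeled TNYL-RAW peptide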
# Conditions: EphB4 LBD / TNYL-RAW-Alexa532 peptide, at 7 µM, hits give high values
# Sequence of Ephrin type-B receptor 4 (Homo sapiens) (P54760 whole entry, looked up): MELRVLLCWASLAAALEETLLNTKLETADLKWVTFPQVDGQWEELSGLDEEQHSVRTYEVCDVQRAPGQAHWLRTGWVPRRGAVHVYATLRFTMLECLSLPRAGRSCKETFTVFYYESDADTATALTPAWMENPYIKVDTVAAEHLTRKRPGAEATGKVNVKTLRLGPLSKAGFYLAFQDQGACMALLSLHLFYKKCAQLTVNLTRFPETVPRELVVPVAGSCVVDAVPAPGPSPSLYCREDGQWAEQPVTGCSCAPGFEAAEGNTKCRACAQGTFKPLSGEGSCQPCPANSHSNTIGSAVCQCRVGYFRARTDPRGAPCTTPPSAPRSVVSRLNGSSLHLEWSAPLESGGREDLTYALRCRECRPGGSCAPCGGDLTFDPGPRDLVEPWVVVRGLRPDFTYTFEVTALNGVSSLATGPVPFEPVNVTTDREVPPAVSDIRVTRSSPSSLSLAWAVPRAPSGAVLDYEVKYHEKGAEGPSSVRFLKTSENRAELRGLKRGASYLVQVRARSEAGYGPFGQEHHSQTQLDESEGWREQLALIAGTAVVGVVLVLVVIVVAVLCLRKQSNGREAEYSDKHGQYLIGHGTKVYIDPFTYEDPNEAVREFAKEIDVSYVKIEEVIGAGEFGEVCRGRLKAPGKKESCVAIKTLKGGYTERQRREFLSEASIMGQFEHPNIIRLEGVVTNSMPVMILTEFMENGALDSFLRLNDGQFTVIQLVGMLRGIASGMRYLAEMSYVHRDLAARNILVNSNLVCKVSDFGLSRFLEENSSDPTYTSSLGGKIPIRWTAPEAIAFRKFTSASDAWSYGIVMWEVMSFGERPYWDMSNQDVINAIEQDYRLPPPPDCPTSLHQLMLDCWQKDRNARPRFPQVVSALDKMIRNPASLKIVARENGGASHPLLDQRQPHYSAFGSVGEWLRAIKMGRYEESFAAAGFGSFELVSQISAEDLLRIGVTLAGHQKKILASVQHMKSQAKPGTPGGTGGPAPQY
row,SMILES,inhibition
1,CCOCCn1c(C(C)C)nc2ccccc21,0.96% (inactive)
2,O=C(CNC(=O)c1cc2c(s1)CCC2)Nc1ccccc1Br,-5.12% (inactive)
3,COC(=O)Cc1cc(=O)oc2c(C)c(O)ccc12,-7.76% (inactive)
4,CCOC(=O)C1=C(CN2CCc3ccccc32)NC(=O)NC1c1cc(C)ccc1C (stereo not given),-2.91% (inactive)
5,CCCc1nnc(NC(=O)c2cccs2)s1,-2.26% (inactive)
6,CCN(CC)C(=O)CN(c1cccc(OC)c1)S(=O)(=O)c1ccc(C)cc1,-6.83% (inactive)
7,O=C(OCN1C(=O)c2ccccc2C1=O)/C(=C\c1ccco1)NC(=O)c1ccccc1,-9.89% (inactive)
8,Cc1ccc(/C=N\n2c(-c3ccccc3)n[nH]c2=S)s1,-7.78% (inactive)
9,O=C(COc1ccc(Cl)cc1)N1CCN(S(=O)(=O)c2ccc(Cl)cc2)CC1,0.78% (inactive)
10,O=C(ON=C1CCN(S(=O)(=O)c2ccccc2)CC1)c1ccc(Cl)cc1,-2.79% (inactive)
11,NC(=O)C1(N2CCCCC2)CCN(C(=S)Nc2ccc(Cl)cc2)CC1,-1.72% (inactive)
12,O=C(NCc1ccccc1Cl)c1csc2c1CCCCC2,2.57% (inactive)
13,O=C(NC1CC1)c1ccc2c(c1)NC(=O)c1ccccc1S2,0.56% (inactive)
14,O=[N+]([O-])c1ccc(N2CCN(S(=O)(=O)c3ccc4ccccc4c3)CC2)cc1NCc1ccco1,0.12% (inactive)
15,COc1ccc(CNC(=O)CCn2cccc2)cc1,-2.06% (inactive)
16,O=C1CCCC2=C1C(c1ccccc1)n1c(s/c(=C/c3cccc(F)c3)c1=O)=N2 (stereo not given),1.22% (inactive)
17,S=C(NCCC1=CCCCC1)Nc1ccccc1,4.71% (inactive)
18,c1ccc(-n2nc3ccccc3n2)cc1,1.16% (inactive)
19,CN(C)c1nc2n(c(=O)n1)CCO2,17.6% (active)
20,C/C(=N\NC(=O)c1nc(C)cc(C)n1)c1ccccc1,3.33% (inactive)
21,CC1=CC(C)(C)Nc2ccc(OC(=O)C(Cc3ccccc3)N3C(=O)C4CCCCC4C3=O)cc21 (stereo not given),-0.93% (inactive)
22,CCCCc1nnc(NC(=O)CSc2nc(C)cc(=O)[nH]2)s1,0.99% (inactive)

row,SMILES,inhibition
1,C=CCNC(=O)c1sc(SC)cc1-c1ccc(Cl)cc1,-2.13% (inactive)
2,CC(=O)Nc1cccc(/C(C)=N/NC(=O)c2ccccc2Cl)c1,2.34% (inactive)
3,CCC(=O)Nc1ccc(C(=O)Nc2cc(C)on2)cc1,3.48% (inactive)
4,COc1ccc(-c2csc3nc(-c4ccccc4F)oc(=O)c23)cc1OC,-10.2% (inactive)
5,CCCOC(=O)c1[nH]c2c(c1C)C(=O)CC(c1cccs1)C2 (stereo not given),3.13% (inactive)
6,CN(C)Cc1ccccc1C1(O)c2ccccc2CSc2ccccc21 (stereo not given),2.27% (inactive)
7,Clc1ccc(COn2c(-c3ccc(Cl)cc3Cl)nc3ncccc32)cc1,1.17% (inactive)
8,CCn1nc(C)c(NC(=O)/C=C/c2ccc(OC)c(COc3ccc(Br)cc3)c2)c1C,7.03% (inactive)
9,CCCc1nc2sc3c(c2c(=O)n1NC(=O)CCCl)CCCC3,2.57% (inactive)
10,Nn1c(Cc2cccc3ccccc23)nnc1SCC(=O)N1CC(=O)Nc2ccccc21,5.41% (inactive)
11,CCc1nn(-c2cc(Oc3cccc4ccccc34)nc(-c3ccccc3)n2)c(N)c1C#N,-9.42% (inactive)
12,CCOc1cc(NC(=O)c2ccco2)c(OCC)cc1NC(=O)COc1ccccc1,-10% (inactive)
13,COc1ccc(/C=C(/NC(=O)c2ccc(C)cc2)c2nc3ccccc3[nH]2)cc1OC,-1.55% (inactive)
14,Cc1ccc(SCC(=O)NC(=O)NCc2ccco2)c(C)c1,-1.3% (inactive)
15,Cc1cccc(NC(=O)c2ccc(OCC(=O)NCc3ccccc3)cc2)c1C,0.02% (inactive)
16,O=C(Cc1ccc(S(=O)(=O)N2CCOCC2)s1)NCCC(c1ccccc1)c1ccccc1,-2.3% (inactive)
17,CCc1cccc2c(C=C(C#N)C#N)cn(CC(=O)N3CCCCC3)c12,-0.37% (inactive)
18,Cc1cccc(N2CCN(C(=O)CN(C)S(=O)(=O)c3ccc4c(c3)CCC(=O)N4)CC2)c1C,3.05% (inactive)
19,CCCc1nnc(NC(=O)CN2C(=O)c3ccccc3S2(=O)=O)s1,18.1% (active)
20,CC(C)Cc1oc(C(=O)O)cc1CN,-0.3% (inactive)
21,Cc1cccc(C)c1NC(=O)CCS(=O)(=O)c1cccc2nsnc12,7.08% (inactive)
22,C=C(C)CNC(=S)/N=c1\scc(C)n1CC,-8.88% (inactive)

row,SMILES,inhibition
1,COc1ccc(NC(=O)/C(Cl)=C(/Cl)S(=O)Cc2ccc(C)cc2)cn1 (stereo not given),7.2% (inactive)
2,CCOc1ccc(NC(=O)CN(C)CC(=O)Nc2cccc(Cl)c2C)cc1OCC,-10.2% (inactive)
3,CCCc1noc2c1/C(=N\O)CCC2,7.69% (inactive)
4,O=S(=O)(c1ccc(Br)cc1)n1ccc2ccccc21,6.94% (inactive)
5,Cc1ccccc1OC(=O)Cn1c(C(F)(F)F)nc2ccccc21,-8.85% (inactive)
6,CCC1CCCCN1C(=O)Nc1cccc(NC(=O)N2CCCCC2CC)c1 (stereo not given),16.1% (active)
7,COc1ccc(NC(=O)NC2CC3CCCC(C2)N3Cc2ccccc2)cc1 (stereo not given),-5.24% (inactive)
8,COC(=O)c1cc(OC)ccc1-c1ccc(OC)cc1,-6.72% (inactive)
9,CCCCNC(=O)CSc1nc2ccc(NC(=O)CSc3nnc(COc4ccccc4C)n3C)cc2s1,-4.14% (inactive)
10,CC(=O)c1cc2c(cc1NC(=O)CN1CCCCCC1)OCO2,-6.18% (inactive)
11,CN(C)CCNC(=O)Nc1cccc(Cl)c1Cl,-7% (inactive)
12,CCOC(=O)C1Sc2[nH]c(=O)sc2C(c2ccc(Cl)cc2)C1C(=O)OCC (stereo not given),6.17% (inactive)
13,OC(COCCC12CC3CC(CC(C3)C1)C2)CN1CCCCC1 (stereo not given),2.92% (inactive)
14,COc1ccc(CCNC(=O)COC(=O)c2ccc[nH]c2=O)cc1,-5.04% (inactive)
15,CCOC(=O)c1[nH]c(C)c(C(=O)OCC(=O)N2c3ccccc3CC2C)c1C (stereo not given),2.53% (inactive)
16,Cc1[nH]n(-c2ccccc2)c(=O)c1CCOC(=O)c1ccc(C(F)(F)F)cc1,5.95% (inactive)
17,COC(=O)/C(=C\Nc1ccccc1)NC(=O)c1ccc(Cl)cc1Cl,2.49% (inactive)
18,CC(C)Oc1ccc(Oc2ccc(C(F)(F)F)cn2)cc1,-4.38% (inactive)
19,CCOC(=O)C1=C(c2ccccc2)O/C(=C(/C(=O)OC)C(F)(F)F)S1,-6.59% (inactive)
20,Cc1ccc(N2C(=O)CC(Sc3ncn[nH]3)C2=O)cc1 (stereo not given),0.58% (inactive)
21,COCCN(C(=O)c1ccco1)c1nnc(-c2ccc(OC)cc2)s1,0.8% (inactive)
22,CS(=O)(=O)N1CCN(c2cccc(Cl)n2)CC1,-3.22% (inactive)

row,SMILES,inhibition
1,O=C(NCCc1ccccn1)c1cc(C(=O)C2CCCCC2)c[nH]1,1.78% (inactive)
2,CCOCc1nnc(NC(=O)CSc2ccc(C)cc2)s1,1.51% (inactive)
3,COc1ccc(OCCCC(=O)Oc2ccc(OC)cc2)cc1,5.05% (inactive)
4,O=C(c1cc2sccc2n1Cc1ccc(F)cc1)N1CCc2ccccc21,4.78% (inactive)
5,O=C1Nc2cc(Cl)c(Cl)cc2N(O)N1c1cc(Cl)cc(Cl)c1,2.41% (inactive)
6,Cc1ccc2c(Cl)c(C(=O)NCCCn3ccnc3)sc2c1,8.67% (inactive)
7,Cn1c2ccccc2n2c(=O)c(=O)n(CC(=O)c3ccc(F)cc3)nc12,0.04% (inactive)
8,COc1ccc(CC(NC(C)=O)C(=O)N2CCN(C(=O)Nc3cccc(Cl)c3)CC2)cc1OC (stereo not given),-2.32% (inactive)
9,O=S(=O)(N/N=C\c1cccn1-c1ccccc1)c1ccc2ccccc2c1,-8.09% (inactive)
10,O=C(CSC1=Nc2ccccc2C2=NC(CC(=O)NCc3ccco3)C(=O)N12)NCc1ccco1 (stereo not given),-6.96% (inactive)
11,CSc1cc(C)n(-c2ccccc2C)c(=S)c1C(C)=O,-5.85% (inactive)
12,Cc1ccc2c(c1)-c1c(ssc1=S)C(C)(C)N2C(=O)CN1C(=O)c2ccccc2C1=O,10.6% (inactive)
13,Cc1cccc(NC(=S)Nc2ccc(Br)cc2)c1,1.26% (inactive)
14,O=S(=O)(NN=C1CCCCCCC1)c1ccc(Br)cc1,5.67% (inactive)
15,Cc1cc(=O)oc2cc(OC(C)C(=O)Nc3ccc(N4CCOCC4)cc3)ccc12 (stereo not given),8.06% (inactive)
16,O=C(COC(=O)c1ccc(S(=O)(=O)N2CCc3ccccc3C2)cc1)NC(=O)NCc1ccco1,3.64% (inactive)
17,CC1=NN(C(C)C)C(=O)C1,-0.74% (inactive)
18,CN1/C(=c2/s/c(=C3/C(=O)N(c4ccccc4)NC3=Nc3ccccc3)n(C)c2=O)C(C)(C)c2ccccc21,0.36% (inactive)
19,CCN1CCC(=NNC(=O)c2ccc(C)c([N+](=O)[O-])c2)CC1,8.39% (inactive)
20,Oc1ccc(/C=N/NC2=NCCCCC2)c(O)c1,2.04% (inactive)
21,O=C(CN1CCN(S(=O)(=O)c2ccc3ccccc3c2)CC1)NC(=O)NC1CCCCC1,5.63% (inactive)
22,COC(=O)c1cccc(N(C(=O)c2ccco2)C(C(=O)NC2CCCC2)c2ccco2)c1 (stereo not given),-2.29% (inactive)

row,SMILES,inhibition
1,CCOC(=O)c1sc(C)c2c1NC(C)(c1cccc3ccccc13)NC2=O (stereo not given),13.2% (inactive)
2,COC(=O)c1ccc(S(=O)(=O)N2CCC(c3nc4ccccc4o3)CC2)cc1,2.06% (inactive)
3,Cc1cc(C)nc(SC(C)C(=O)N/N=C/c2cccs2)n1 (stereo not given),2.66% (inactive)
4,CCCCNC(=O)CSc1nc2n[nH]c(C)c2c(=N)n1-c1cccc(Cl)c1C,6.52% (inactive)
5,O=P(O)(CP(=O)(c1ccccc1)c1ccccc1)c1ccccc1O,4% (inactive)
6,CCOc1cc(C(=O)Nc2c(C)ccc3nsnc23)cc(OCC)c1OCC,-8.62% (inactive)
7,COC(=O)Nc1sc2nc(C)cc(C)c2c1-n1cccc1,-5.41% (inactive)
8,Cn1cnc([N+](=O)[O-])c1Nc1ccccc1O,2.1% (inactive)
9,CC(C)c1ccc(N2CCN(C(=O)c3ccccc3NC(=O)/C=C(\C(=O)O)c3ccccc3)CC2)cc1,-2.32% (inactive)
10,Cn1c(CO)cnc1SCc1ccccc1,3.71% (inactive)
11,O=C(c1ccc(CN2CCOCC2)cc1)N1CCN(c2ccccc2F)CC1,-2.74% (inactive)
12,CCCCOc1ccc(CSC(=N)N)cc1[N+](=O)[O-],-6.89% (inactive)
13,O=[N+]([O-])c1ccccc1/C=N/n1c(COc2ccccc2)n[nH]c1=S,2.36% (inactive)
14,COc1ccc2c(c1)C(C)=CC(C)(C)N2C(=O)Nc1ccccc1,6.35% (inactive)
15,O=S(=O)(Cc1cc(Sc2ccccc2)nc(-c2ccccc2)n1)c1ccccc1,-3.64% (inactive)
16,O=C(c1ccccc1Oc1ccccc1)N1CCN(c2ccc(F)cc2)CC1,1.29% (inactive)
17,COc1ccc(-c2noc(-c3ccc(C)cc3)n2)cc1,-4.98% (inactive)
18,O=C(Cn1ccc([N+](=O)[O-])n1)NCc1cccs1,-8.7% (inactive)
19,O=C(Nc1cccc(NC(=O)c2ccco2)c1)c1cnccn1,-6.85% (inactive)
20,CC(=O)Oc1ccc(NC(=O)CCC2CCCCC2)c(C(=O)O)c1,4.49% (inactive)
21,C=CCc1ccc(OCCOc2cccc(/C=N/n3cnnc3)c2)c(OC)c1,-1.42% (inactive)
22,O=C(Nc1ccccc1[N+](=O)[O-])C1C(c2ccccc2)=C1c1ccccc1,2.26% (inactive)

# — PubChem BioAssay AID720 (The Scripps Research Institute Molecular Screening Center, 2007)
